The values below come from PubChem BioAssay (NCI).

The nature of assay [1]: NCI Yeast Anticancer Drug Screen. Data for the rad50 strain (AID 155).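 Further: 0% = growth of vehicle-only cultures of the same strain.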 Conditions: S. cerevisiae rad50 strain growth inhibition; at 50.0 µM; active compounds read high. The method in brief:
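Genetically altered yeast (DNA repair pathway); compound treatment; growth inhibition vs vehicle ctrl.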

Assay [2] is described as follows: NCI Yeast Anticancer Drug Screen. Data for the mec2-1 strain (AID 157). The settings on record: S. cerevisiae mec2-1 strain, at 50.0 µM, active compounds read high. The procedure, abridged: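 Using mec2-1 yeast: add compound, measure growth, express inhibition versus vehicle-treated cultures.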
Assay [3] in a line: NCI Yeast Anticancer Drug Screen. Data for the sgs1 mgt1 strain (AID 161).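 Further: 0% = growth of cultures given vehicle only.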 The settings on record: S. cerevisiae sgs1 mgt1 strain, at 50.0 µM, active compounds read high. The method in brief: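 Yeast cells carrying a defined DNA-repair defect were exposed to test compounds. Growth inhibition was measured relative to vehicle-treated controls.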
A short description of assay [4]: NCI Yeast Anticancer Drug Screen. Data for the cln2 rad14 strain (AID 165).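 Further: 0% = growth equal to vehicle treated cultures.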 The settings on record: S. cerevisiae cln2 rad14 strain, at 50.0 µM, active compounds read high. The procedure, abridged: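 Yeast strain cln2 rad14, bearing defects in cell cycle control and DNA repair, serves as the test system; values reflect growth inhibition compared with vehicle.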
The nature of assay [5]: NCI Yeast Anticancer Drug Screen. Data for the bub3 strain (AID 167). Conditions: S. cerevisiae bub3 mutant strain, at 50.0 µM, active compounds read high. The method in brief: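 Yeast carrying a defined mutation is treated with each compound, and growth is compared with that of vehicle-exposed cells to give inhibition.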
Assay [6] can be described thus: NCI Yeast Anticancer Drug Screen. Data for the mlh1 rad18 strain (AID 175). Conditions: S. cerevisiae mlh1 rad18 strain growth inhibition; at 50.0 µM; active compounds read high. The method in brief: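 Steps: expose repair-defective yeast to compound; measure growth; express inhibition against vehicle-treated controls.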

Molecules are shown by their SMILES. The panel holds about 79,000 compounds, 15% with a hit somewhere; the sample as a whole holds those more often. Unmarked numbers belong to inactive results. Activity calls are given as the source filed them. No stated cut-off is given here; in the data, active means growth inhibition above about 70%; inactive means the rest.

On to `CC(C)OP(=O)(CP(=O)(OC(C)C)OC(C)C)OC(C)C.[CH3][Sn]([Br])([Br])[Br]`, for which the growth inhibition in assay [1] was -27.4%; in assay [2] it was -23.6%; in assay [3], -32.5%; in assay [4], 6.7%; in assay [5], -19.1%; in assay [6] it was -23%.
For the molecule `C1=C/CCC2NC2C/C=C/CCC/1` (stereo unspecified), the growth inhibition in assay [1] was -6.8%; in assay [2], -20.4%; in assay [3], -10.6%; in assay [4], -18.4%; in assay [5] it was -22.8%; in assay [6], -19.6%.
With `CCCCCCCCCCCCCCC(O)C1CCC(C(O)CCC(O)CCCCCC(O)CC2=CC(C)OC2=O)O1` (stereo unspecified), the growth inhibition in assay [1] is -37.2%; in assay [2], -33.1%; in assay [3], -17.6%; in assay [4] it was 39.8%; in assay [5] it was -25.4%; in assay [6], 2.7%.
`CN(C)C(=O)c1cc(N(CCCl)CCCl)c([N+](=O)[O-])cc1[N+](=O)[O-]`: the growth inhibition in assay [1] was -2.75%; in assay [2] it was -10.1%; in assay [3] it was -3.35%; in assay [4], 2.3%; in assay [5], -13.6%; in assay [6], 0.3%.
For the molecule `CCOP(=O)(OCC)/C(C#N)=C/c1ccoc1`, the growth inhibition in assay [1] is -36%; in assay [2], -5.8%; in assay [3], -58.2%; in assay [4], -15.2%; in assay [5], -29.9%; in assay [6], -51%.
`CC(C)C1CN1CC(O)Cn1ccnc1[N+](=O)[O-]` (stereo unspecified): the growth inhibition is -15.2% in assay [1]; -17.8% in assay [2]; -19.1% in assay [3]; 0% in assay [4]; 7.35% in assay [5]; -19.2% in assay [6].
`CC1(C)N=C(N)N=C(N)N1c1ccc(CCc2ccc(Cl)c(S(=O)(=O)F)c2)c(Cl)c1`: the growth inhibition is 99.3% (active) in assay [1]; 99.5% (active) in assay [2]; 99.3% (active) in assay [3]; 93.8% (active) in assay [4]; 98.3% (active) in assay [5]; 99.7% (active) in assay [6].
With `CCCNC(Cc1ccccc1)c1ccccc1` (stereo unspecified), the growth inhibition is -7.95% in assay [1]; -9.25% in assay [2]; 3.4% in assay [3]; -10.1% in assay [4]; -0.7% in assay [5]; -1% in assay [6].
Take `CCCCSP(=S)(SCCCC)c1ccc(Cl)cc1`: the growth inhibition is 30.7% in assay [1]; 9.4% in assay [2]; 13.8% in assay [3]; 17.6% in assay [4]; 19% in assay [5]; 14.2% in assay [6].
Take `CN1CCC(OC(=O)Oc2ccccc2)(c2ccccc2)CC1`: the growth inhibition was 1.6% in assay [1]; 9.6% in assay [2]; 3.95% in assay [3]; 33.7% in assay [4]; 48.5% in assay [5]; -6.65% in assay [6].
Consider `CCCCN(CCCC)CC(=O)c1ccc(Br)cc1`, for which the growth inhibition in assay [1] was 7.05%; in assay [2] it was 2.5%; in assay [3], 20.2%; in assay [4], -24.4%; in assay [5] it was 18%; in assay [6], 27.6%.
As for `Nc1cc(C(=O)O)ccc1O.[Cl][Sn][Cl]`, the growth inhibition is 2.2% in assay [1]; -4.15% in assay [2]; -6.4% in assay [3]; -45.8% in assay [4]; -1.65% in assay [5]; -19.4% in assay [6].
For the molecule `Cc1c([N+](=O)[O-])cc2c(c1[N+](=O)[O-])C(C)(C)CC2(C)C`, the growth inhibition is -18.9% in assay [1]; -22.5% in assay [2]; -9.2% in assay [3]; 10.4% in assay [4]; 14.8% in assay [5]; -6.3% in assay [6].
As for `N#Cc1ccncc1`, the growth inhibition in assay [1] is 22.3%; in assay [2], -24.1%; in assay [3], 23.9%; in assay [4] it was -3.75%; in assay [5] it was 7.35%; in assay [6], 16%.
Consider `OC(CN(C1CCCCC1)C1CCCCC1)c1ccc(Cl)c(Cl)c1` (stereo unspecified), for which the growth inhibition in assay [1] is -3.1%; in assay [2], -30.9%; in assay [3] it was -14.4%; in assay [4] it was -36%; in assay [5], 35.4%; in assay [6], -28.2%.
In the case of `CC[C@@]1(O)C(=O)OCc2c1cc1n(c2=O)Cc2c-1nc1ccccc1c2Cl`, the growth inhibition in assay [1] is 94.9% (active); in assay [2], 92% (active); in assay [3] it was 63.8%; in assay [4], 81.8% (active); in assay [5], -6.7%; in assay [6], 46.3%.
`CCOP(=O)(OCC)C(=C(Cl)Cl)C(Cl)Cl`: the growth inhibition is 82.6% (active) in assay [1]; 85.2% (active) in assay [2]; 8.75% in assay [3]; 37.6% in assay [4]; -17.1% in assay [5]; 49.8% in assay [6].
Regarding `[CH3][Sn]([CH3])([n]1cnc2ccccc21)[n]1cnc2ccccc21`, the growth inhibition was 0.85% in assay [1]; 9.9% in assay [2]; 12.2% in assay [3]; -4.85% in assay [4]; 0.1% in assay [5]; -3.45% in assay [6].
Consider `O=C(O)CNC(=O)c1ccc([As](=O)(O)O)cc1`, for which the growth inhibition in assay [1] was 21.1%; in assay [2], 19.1%; in assay [3] it was -26.4%; in assay [4] it was 10.2%; in assay [5] it was 22.1%; in assay [6], 15.3%.
Turning to `c1ccc2c(c1)Nc1ccccc1S2`, the growth inhibition is 41% in assay [1]; 10.1% in assay [2]; 17.9% in assay [3]; 28.4% in assay [4]; 28.5% in assay [5]; 34.2% in assay [6].
Turning to `O=C(CCl)NC1CCCCC1`, the growth inhibition is 9.7% in assay [1]; -8.45% in assay [2]; 7.15% in assay [3]; -4.25% in assay [4]; 10.9% in assay [5]; -6.45% in assay [6].
